In PubChem BioAssay (NCATS):
Results filed as inconclusive are left out. Activity calls are given as the source filed them. Calls come from the whole dose curve; as a rule, active = well fitted curve in the direction sought with a large enough effect; inconclusive = small, poorly fitted or top-dose-only effect, or another doubt; inactive = no such curve, though single readings can be large; an effect the other way counts as inactive or inconclusive.

Columns and labels:
[1] = molecular target: Arylsulfatase A (Homo sapiens) (UniProt P15289); test: qHTS screen for enhancers of Arylsulfatase A (ASA1): LOPAC Validation Assay (AID 720538); details: ASA enzyme activity, LOPAC qHTS enhancer assay; series mostly up to 57.5 µM; note: potency is the fitted concentration of half-maximal effect
In short: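 SV40-transformed skin fibroblasts from an MLD patient (ASA-I179S) were treated with compounds for 48h at 37 degree C, then lysed with 0.5mM pNCS final substrate for 14h at room temperature; NaOH stop, fluorescence read (Ex=525 nm; Em=598 nm).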

[2] = qHTS for compounds that reverse cellular toxicity of Amyloid beta (A-beta) peptide in yeast: LOPAC Validation Assay (AID 720559); details: yeast expressing A-beta; series mostly up to 46.1 µM
In short: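 Yeast cells expressing toxic A-beta were combined with pinned compounds in growth medium and incubated 48 hr at 30 C. Growth was read as absorbance at 600 nm and normalized to DMSO and to an equimolar FeCl3/clioquinol positive control.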

[3] = qHTS for Activators of Parkin Expression: LOPAC Validation Assay (NLuc Reporter) (AID 720572); details: Parkin promoter NanoLuc reporter cells, luminescence; series mostly up to 46.1 µM
In short: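 Cells harboring the Parkin-promoter coincidence reporter were treated for 24 h at seven concentrations. NLuc output was measured sequentially after the FLuc channel and scaled between DMSO and positive control values.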

[4] = qHTS for Activators of Parkin Expression: LOPAC Validation Assay (FLuc Reporter) (AID 720573; note: potency is the fitted concentration of half-maximal effect); details: Cell line, PRKN promoter firefly luciferase reporter; series mostly up to 46.1 µM
In short: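 Neuronal cell line stably carrying FLuc/NLuc coincidence reporter under Parkin promoter; cells plated 24 h, then compounds added in 7-point dose response for 24 h at 37 C. FLuc luminescence read; normalized to DMSO and positive control (100%).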

Measured: Potency

Arylsulfatase A (Homo sapiens), sequence (P15289 whole entry, looked up): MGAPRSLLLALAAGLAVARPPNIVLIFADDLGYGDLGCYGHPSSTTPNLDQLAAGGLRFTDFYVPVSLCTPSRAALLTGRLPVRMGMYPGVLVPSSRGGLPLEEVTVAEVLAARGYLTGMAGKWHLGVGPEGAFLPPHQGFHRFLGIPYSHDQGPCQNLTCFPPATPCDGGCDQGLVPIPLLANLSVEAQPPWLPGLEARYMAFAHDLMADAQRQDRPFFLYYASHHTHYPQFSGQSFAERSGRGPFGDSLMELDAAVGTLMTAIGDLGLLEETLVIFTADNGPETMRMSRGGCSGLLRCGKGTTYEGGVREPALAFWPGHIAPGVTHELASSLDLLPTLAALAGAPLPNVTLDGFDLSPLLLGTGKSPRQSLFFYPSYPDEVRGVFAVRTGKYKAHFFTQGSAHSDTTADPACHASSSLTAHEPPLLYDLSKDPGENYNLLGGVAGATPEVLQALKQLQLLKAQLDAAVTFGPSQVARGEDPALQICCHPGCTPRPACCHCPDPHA

O=c1[nH]c2ccccc2c2ccccc12
inactive: [1] | [2] | [3] | [4]

N[C@@H](Cc1ccc(F)cc1)C(=O)O
inactive: [1] | [2] | [3] | [4]

C[N+](C)(C)CC=O
inactive: [1] | [2] | [3] | [4]

Cn1c(=O)[nH]c2ncn(C)c2c1=O
inactive: [1] | [2] | [3] | [4]

NC1(C(=O)O)CC1
inactive: [1] | [2] | [3] | [4]

O=C(O)C1=CCNCC1
inactive: [1] | [2] | [3] | [4]

Cn1c(=O)c2[nH]c(C3CCCC3)nc2n(C)c1=O
inactive: [1] | [2] | [3] | [4]

N=C(N)SCCc1cnc[nH]1
inactive: [1] | [2] | [3] | [4]

CN(CC[C@@H](Oc1ccc(C(F)(F)F)cc1)c1ccccc1)CC(=O)O
inactive: [1] | [2] | [3] | [4]

COc1cc(C(O)CO)ccc1O (stereo not drawn)
inactive: [1] | [2] | [3] | [4]

CC(C)Cn1c(=O)n(C)c(=O)c2[nH]cnc21
inactive: [1] | [2] | [3] | [4]

O=C1C2C=CC=CC2=NC(=S)N1CCN1CCC(=C(c2ccc(F)cc2)c2ccc(F)cc2)CC1 (stereo not drawn)
inactive: [1] | [2] | [3] | [4]

CC(=O)O[C@H]1CC2(C)[C@@H](C[C@@H](O)[C@H]3[C@@]4(C)CC[C@@H](O)[C@@H](C)[C@@H]4CC[C@@]32C)C1=C(CCC=C(C)C)C(=O)O (stereo partly drawn)
inactive: [1] | [2] | [3] | [4]

CCCCCCCCCCC(C)(C)C(=O)Nc1c(OC)cc(OC)cc1OC
inactive: [1] | [2] | [3] | [4]

CC(N)(C(=O)O)c1ccc(C(=O)O)cc1 (stereo not drawn)
inactive: [1] | [2] | [3] | [4]

C[C@H](O)C(=O)C1=Nc2c(nc(N)[nH]c2=O)NC1
inactive: [1] | [2] | [3] | [4]

NC1(C(=O)O)CCc2cc(C(=O)O)ccc21 (stereo not drawn)
inactive: [1] | [2] | [3] | [4]

c1ccc2c(c1)CCC[C@H]2Nc1nc2ccccc2[nH]1
inactive: [1] | [2] | [3] | [4]

CCn1c(=O)[nH]c2cc(Cl)c(Cl)cc21
inactive: [1] | [2] | [3] | [4]

Cc1ccc2c(c1)C(N1CCN(C)CC1)=Nc1cccnc1N2
inactive: [1] | [2] | [3] | [4]

CC[n+]1c(/C=C/C=C2/N(C)c3ccccc3C2(C)C)sc2ccccc21
inactive: [1] | [2] | [3] | [4]

c1ccc(C(NCCNC(c2ccccc2)c2ccccc2)c2ccccc2)cc1
inactive: [1] | [2] | [3] | [4]

CC(C)NCC(O)COc1ccc(CC(N)=O)cc1 (stereo not drawn)
inactive: [1] | [2] | [3] | [4]

COc1cc(/C=C(\C#N)C(=O)Nc2nnc(C(F)(F)F)s2)ccc1OCc1ccc(C(F)(F)F)cc1C(F)(F)F
inactive: [1] | [2] | [4]

c1ccc2nc(C3=NCCN3)ccc2c1
inactive: [1] | [2] | [3] | [4]

CC(N)=O
inactive: [1] | [2] | [3] | [4]

CCN(CC)CCCCCCCCOC(=O)c1cc(OC)c(OC)c(OC)c1
inactive: [1] | [2] | [3] | [4]

CC(C)C[C@H](NC(=O)C1OC1C(=O)O)C(=O)NCCCCN=C(N)N (stereo partly drawn)
inactive: [1] | [2] | [4]

NC(=Nc1ccccc1)NC(=O)c1nc(Cl)c(N)nc1N
inactive: [1] | [2]
active: [4] 8.2 µM

CCCCOC(=O)NS(=O)(=O)c1sc(CC(C)C)cc1-c1ccc(Cn2c(CC)nc3c(C)cc(C)nc32)cc1
inactive: [1] | [2] | [4]

COc1ccccc1N1CCN(CCCCNC(=O)c2ccc3ccccc3c2)CC1
inactive: [1] | [2] | [3] | [4]

Nc1ncnc2c1ncn2C1CCCC1
inactive: [1] | [2] | [4]

CN(C)CCCc1cc(C(=O)Nc2ccc(-c3ccncc3)cc2)ccc1O
inactive: [1] | [2] | [4]

CC(C)(CO)Cc1cc(C(C)(C)C)c(O)c(C(C)(C)C)c1
inactive: [1] | [2] | [3] | [4]

O=c1cc(O)cc(/C=C/c2ccc(O)c(O)c2)o1
inactive: [1] | [2] | [4]

COc1cc(CNC(=O)CCCCCCC(C)C)ccc1O
inactive: [1] | [2] | [3] | [4]

O=C(O)c1cc2cc(F)ccc2[nH]1
inactive: [1] | [2] | [4]

Nc1ccc(-c2nc3ccc(-c4nc5ccc(N)cc5[nH]4)cc3[nH]2)cc1
inactive: [2] | [4]
active: [1] 6.75 µM
